PubChem BioAssay AID1851 (National Center for Advancing Translational Sciences (NCATS), 2009)
The whole screen tested about 16,000 compounds, of which about 5,800 (36%) were called active. Inconclusive results (about 23%) are left out. Calls follow the shape of the dose curve; as a rule, active = well fitted curve in the direction sought with a large enough effect; inconclusive = small, poorly fitted or top-dose-only effect, or effect the other way; inactive = no such curve, though single readings can be large or run the other way. The list shows a part of the results.

These molecules were tested against Cytochrome P450 2C19 (Homo sapiens) (UniProt P33261) (assay: Cytochrome panel assay with activity outcomes). Conditions: recombinant CYP, pro-luciferin dealkylation, luminescence, p450-cyp2c19; series mostly up to 57.1 µM; activity, negative = inhibition: at the top concentration.
% is scaled to controls: 0 for no effect and ±100 for the full control effect.

Sequence of Cytochrome P450 2C19 (Homo sapiens) (P33261 whole entry, looked up): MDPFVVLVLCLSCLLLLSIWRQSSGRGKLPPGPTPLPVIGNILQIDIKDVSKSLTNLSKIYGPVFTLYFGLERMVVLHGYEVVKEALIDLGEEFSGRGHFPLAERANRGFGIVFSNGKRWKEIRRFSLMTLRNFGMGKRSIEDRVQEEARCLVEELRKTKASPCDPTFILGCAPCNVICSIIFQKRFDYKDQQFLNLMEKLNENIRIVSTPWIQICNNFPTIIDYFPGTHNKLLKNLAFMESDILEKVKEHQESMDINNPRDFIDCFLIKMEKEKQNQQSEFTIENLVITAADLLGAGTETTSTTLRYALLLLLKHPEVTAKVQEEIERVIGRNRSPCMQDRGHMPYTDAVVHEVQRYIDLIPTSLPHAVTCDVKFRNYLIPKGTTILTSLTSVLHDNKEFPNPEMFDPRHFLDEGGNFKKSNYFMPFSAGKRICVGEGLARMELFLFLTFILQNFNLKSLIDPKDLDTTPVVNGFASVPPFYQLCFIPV

Compound	activity, negative = inhibition	AC50
CCN(CC)CCOc1ccc2nc(N(C)C)sc2c1	-20.4% (inactive)	
O=C(Nc1ccccc1[N+](=O)[O-])C1C(c2ccccc2)=C1c1ccccc1		2.51 µM (active)
Cc1nn(S(=O)(=O)c2cccs2)c(C)c1Sc1ccc([N+](=O)[O-])cc1		0.562 µM (active)
COCC(=O)N1CCC2(CCCN(c3ncccn3)C2)CC1	-0.728% (inactive)	
COc1ccc2c(c1OC)C(=O)N(C(C)C(=O)O)C2=O (stereo not given)	-21.8% (inactive)	
Cc1ccc(C2C(=O)N(C3CCCC3)CC(=O)N2CC2COc3ccccc3O2)cc1 (stereo not given)		6.31 µM (active)
Cc1nc2cnc(Oc3ccccc3)nc2n(C2CC2)c1=O	-18.6% (inactive)	
COC(=O)[C@@H]1CC[C@H](C)[C@@H](c2ccc(C)cc2)N1C(=O)c1ccc(/C=N\OC[C@@H]2O[C@H](c3ccccc3)C=C[C@@H]2Oc2ccc(OC)cc2)cc1		0.0501 µM (active)
CCCn1nc2cc(C(=O)NC3CCCc4ccccc43)ccc2c1OCC (stereo not given)		28.2 µM (active)
Cc1cc(C=O)c(C)n1-c1ccc(NC2CCCC2)c([N+](=O)[O-])c1		6.31 µM (active)
O=C(c1ccccc1)c1c[nH]c(C(=O)NCc2cccnc2)c1		14.1 µM (active)
CCOC(=O)c1cc(NC(=O)c2ccc(OC)cc2)c(=O)oc1-c1ccccc1		2.82 µM (active)
COCCn1c(=O)c(-c2ccc(F)c(F)c2)nc2cncnc21	-37% (inactive)	
COc1ccccc1-c1nc(N2CCN(C)CC2)c2ccccc2n1	1.78% (inactive)	
CCCCn1c(SCc2c(C)noc2C)nc2cc(S(N)(=O)=O)ccc21		14.1 µM (active)
O=C1c2ccccc2N[C@H](c2cc(Cl)cc(Cl)c2O)N1CCc1ccccn1		3.98 µM (active)
COc1cc(/C=N/NC(N)=O)c(Br)cc1OCC(=O)Nc1ccccc1C		11.2 µM (active)
COC(=O)c1ccc(Oc2cc(C)nc(-n3nc(C)cc3C)n2)cc1		7.94 µM (active)
COC(=O)c1ccc(C23CC2(C(NP(=O)(c2ccccc2)c2ccccc2)c2ccccc2)C3)cc1 (stereo not given)		10 µM (active)
CC(C)OCCCN1CN(S(=O)(=O)c2cccc(Cl)c2)c2nc3ccccc3nc21		3.16 µM (active)
Cc1ccc(-n2c(C)nnc2SCC(=O)N2CCc3ccccc3C2)cc1C		22.4 µM (active)
C[C@H](Nc1ncnc2sc3c(c12)CCC3)C(=O)O	-27.4% (inactive)	
COc1ccc(C(=O)/C=C2/c3ccccc3CC(C)(C)N2C)cc1		15.8 µM (active)
c1ccn(-c2ccc(N3CCOCC3)cc2)c1	-16.5% (inactive)	

Compound	activity, negative = inhibition	AC50
COCc1cc(=O)[nH]c2cc(NC(=O)C(F)(F)F)c(C)cc12	-32.6% (inactive)	
O=C(O)CCCCCn1c(SCC(=O)N2CCCC2)nc2ccsc2c1=O	16.5% (inactive)	
COc1ccc(-n2c(=O)c(-c3cccs3)nc3cnc(Oc4ccccc4)nc32)cc1	-6.86% (inactive)	
CCCCC(=O)Nc1cc(OCC)c(NC(=O)c2ccccc2[N+](=O)[O-])cc1OCC		inactive
COC(=O)Cc1c(C)nc2nc(NCc3ccccc3OC)[nH]n2c1=O	-29.7% (inactive)	
COc1cc(OC)cc(C(=O)Nn2cc(C(=O)N3CCN(C)CC3)c3ccccc3c2=O)c1	-11.9% (inactive)	
CCC(C)C1NC(=S)N(C2CCCCC2)C1=O (stereo not given)		2 µM (active)
O=C(c1ccccc1)c1nn(-c2ccccc2)c(=O)cc1C(F)(F)F		1.58 µM (active)
COc1ccc(-c2csc(NC(=O)CCn3cnc4ccccc4c3=O)n2)cc1OC		2.82 µM (active)
COc1ccc(-n2c(=O)c(-c3cccc(C#N)c3)nc3cnc(N4CCNCC4)nc32)cc1	-21.4% (inactive)	
O=C(c1cnccn1)N1CCC[C@@]2(CCN(c3ccccn3)C2)C1	7.86% (inactive)	
COc1cccc([C@@H]2Oc3ccc(OC)cc3/C(=N/O[C@@H](C)c3cc(-c4c(C)cc(C)cc4C)no3)[C@@H]2O)c1		1.58 µM (active)
CCOC(=O)[C@@]12C[C@@H]1/C(=N/O)c1ccccc1O2	-14.2% (inactive)	
O=C(O)c1ccccc1N/N=C\c1ccnc2ccccc12		15.8 µM (active)
COc1cc(N)c(Cl)cc1C(=O)OCCCN1CCCCC1	-22.8% (inactive)	
O=C(O)[C@@H]1Cc2c([nH]c3ccccc23)[C@@H](CCCCO)N1	17.4% [at 11.4 µM] (inactive)	
CCCCOC(=O)CCc1c(C)[nH]c(=O)c(C#N)c1C		10 µM (active)
Cc1ccc(NC(=O)N(Cc2ccco2)C(C)c2ccco2)cc1C (stereo not given)		5.62 µM (active)
CN1CCCN(C)C1c1cc([N+](=O)[O-])ccc1O	-15% [at 11.4 µM] (inactive)	
COc1ccccc1CN1CCCC2(CCN(C(=O)c3cccn3C)CC2)C1	2.62% (inactive)	
COc1ccccc1CN(Cc1cc2cc3c(cc2[nH]c1=O)OCCO3)Cc1nnnn1Cc1ccco1		7.08 µM (active)
CN(Cc1ccco1)c1cc(-c2ccccc2Cl)ncn1		7.94 µM (active)
CCCNC(=O)c1c(C)cc(=O)oc1C	3.91% (inactive)	
O=C(O)[C@@H]1[C@@H](C(=O)Nc2ccccc2)[C@@H]2C=C[C@@H]1O2	-3.64% [at 11.4 µM] (inactive)	

Compound	activity, negative = inhibition	AC50
Cn1cc(C(=O)OCC2CCN(CCNS(C)(=O)=O)CC2)c2ccccc21	-2.19% (inactive)	
O=c1c(-c2cccs2)nc2cncnc2n1Cc1ccccc1		1 µM (active)
Cc1ccccc1OCC(O)Cn1c2ccccc2c2ccccc21 (stereo not given)		0.631 µM (active)
COc1ccccc1NC(=O)C1=C(C)Nc2nc(-c3ccc(N(C)C)cc3)nn2C1c1ccncc1 (stereo not given)		14.1 µM (active)
CC1CCN(C(=O)C2CCN(S(=O)(=O)c3cccc4nonc34)CC2)CC1		11.2 µM (active)
COc1ccccc1CCn1c(=O)c(-c2cccc(F)c2)nc2cncnc21		1 µM (active)
N#Cc1cccc(NC(=O)N2CC[C@@]3(CCCNC3)C2)c1	-30.4% (inactive)	
CC(=O)Nc1ccc(S(=O)(=O)N2CCN(c3nc(NC4CCCC4)c4ccccc4n3)CC2)cc1		7.08 µM (active)
O=C(O)[C@@H](Cc1c[nH]c2ccccc12)C(=O)NO	84.7% [at 11.4 µM] (inactive)	
CCC(=O)N(Cc1ccco1)c1nc(-c2ccccc2)cs1		5.62 µM (active)
COc1ccccc1CCn1c(=O)c(-c2cccs2)nc2cncnc21		2 µM (active)
CC1(C)C(=O)C(c2ccccc2)=C2CN3C(=O)N(CCc4ccccc4)C(=O)C3(Cc3ccccc3)C=C21 (stereo not given)	-37.3% (inactive)	
COC(=O)N1CCC2(CCN(C(=O)NC(C)C)CC2)CC1	-30.2% (inactive)	
CCCS(=O)(=O)N1CCCC(C(=O)NCCCOCC)C1 (stereo not given)	19.2% (inactive)	
COc1cccc(Cn2c(=O)c(-c3cccs3)nc3cncnc32)c1		5.01 µM (active)
c1cncc(-c2cncnc2NC2CCNCC2)c1	-38.4% (inactive)	
CSC1=N/C(=C\c2ccc(C)cc2)C(=O)S1		7.94 µM (active)
CC(C)CCNC(=O)C12CN(Cc3ccccc3)CC1C(c1cccc([N+](=O)[O-])c1)=NO2 (stereo not given)		3.55 µM (active)
Cc1cccc(CNc2ncncc2-c2cccc(C#N)c2)c1		3.98 µM (active)
CN1CCN(c2ccnc(-c3ccc(N(C)C)cc3)n2)CC1	-40.7% (inactive)	
Cc1noc(C)c1C(=O)N1CCC2(CCCN(Cc3ccccc3)C2)CC1	-7.37% (inactive)	
CCCCCCCCCCCCCCCC(=O)C(F)(F)F	19.4% (inactive)	
COc1ccc(Oc2ncc3nc(-c4cccc(C#N)c4)c(=O)n(Cc4cccc(OC)c4)c3n2)cc1	2.61% (inactive)	
CCOc1cc(/C=N/NC(=O)c2cccc([N+](=O)[O-])c2)ccc1OS(=O)(=O)c1ccccc1		14.1 µM (active)

Compound	activity, negative = inhibition	AC50
Cc1cc(C)n(-c2nc(NCC(C)O)c3c4c(sc3n2)COC(C)(C)C4)n1 (stereo not given)	-19.4% (inactive)	
CCOC(=O)c1ccccc1OCc1cc(/C=N/n2cnnc2)ccc1OC		0.794 µM (active)
O=C1C(=O)c2ccccc2C(O)=C1C(CCc1ccccc1)C1=C(O)c2ccccc2C(=O)C1=O	21.7% [at 11.4 µM] (inactive)	
COc1ccc(/C=N/NC(=O)c2ccccc2)cc1CN1CCN(c2ccc(F)cc2)CC1		17.8 µM (active)
OC1(c2ccc(OC(F)F)cc2)CSC(=Nc2cccnc2)N1C1CC1 (stereo not given)		0.0794 µM (active)
CCNc1ncc2nc(C)c(=O)n(CCC#N)c2n1	-8.35% (inactive)	
Nc1[nH]n2c(=O)c3c(nc2c1N=Nc1ccccc1)CCCC3	-28.5% (inactive)	
c1ccc(CNc2cc(-c3ccoc3)ncn2)cc1	-42.4% (inactive)	
COc1ccc2sc3ccccc3c(=O)c2c1OC		25.1 µM (active)
COc1cc(/C=C(/C#N)c2nc3ccccc3[nH]2)ccc1Oc1ncccc1[N+](=O)[O-]		3.98 µM (active)
C=CCN=C1CC(C)(C)CC(=O)/C1=C(\O)c1ccccc1		25.1 µM (active)
Cc1cc(/C=N/n2cnnc2)c(C)n1-c1ccc(OCc2ccccc2F)cc1		2 µM (active)
CCC1CCCCN1Cc1cc(OC)c(O)c([N+](=O)[O-])c1 (stereo not given)	-2.44% (inactive)	
CCCN1C(=O)/C(=C/c2ccc(C)s2)SC1=Nc1ccc(OC)cc1		11.2 µM (active)
Nn1nnc2ccccc21	-11.1% (inactive)	
CCNc1ncc2nc(-c3ccc(OC)cc3)c(=O)n(Cc3cccs3)c2n1	1.48% (inactive)	
O=C1c2ccccc2C(=O)N1CCCSc1ccccc1		0.631 µM (active)
Cc1cnc(CNc2nc(-c3ccccc3C)nc3ccccc23)cn1	-36.4% (inactive)	
O=C(c1cccc(F)c1)N1CCC2(CCCN(Cc3nccs3)C2)CC1	1.9% (inactive)	
O=C(c1cnccn1)N1CCC[C@@]2(CCN(Cc3cc(C(F)(F)F)cc(C(F)(F)F)c3)C2)C1	-15.7% (inactive)	
COc1ccc(NC(=S)N(CCc2nc3cc(C)c(C)cc3[nH]2)Cc2cccnc2)cc1		14.1 µM (active)
CS(=O)(=O)Nc1cccc(-c2ccc3ncnc(N4CCOCC4)c3c2)c1	-21.5% (inactive)	
CO[C@@H](C(C)C)[C@@H](C)[C@@H]1OC(=O)C[C@@H]1O	2.42% [at 11.4 µM] (inactive)	
